Screens deposited in PubChem BioAssay by National Center for Advancing Translational Sciences (NCATS).
IL-1B inflam inh: qHTS for Inhibitors of Inflammasome Signaling: IL-1-beta AlphaLISA Primary Screen; THP-1 LPS/ATP IL-1B secretion, AlphaLISA, 16 h; active compounds read low; activity change, % at 57.5 µM; 360,000 compounds, 4.7% hits; AID 743279, 2014; in the data active means activity change below about -50%; inconclusive means mostly about -30% to -49%
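Secreted IL-1B measured by AlphaLISA bead assay after 16 h compound exposure of THP-1 cells; compounds (final up to 57.5 uM) added 1 h before LPS (250 ng/mL) and ATP (1.25 mM) stimulation; lower signal means less secretion.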
HT1080 IDH1KD tx: qHTS for induction of synthetic lethality in tumor cells producing 2HG: qHTS for the HT-1080-IDH1KD cell line. HT-1080 IDH1 knockdown viability, ATP luminescence, 48 h. Potency, µM (series often up to 46.1 µM), inactives show top-dose activity, negative = toxicity, actives largely listed as cytotoxic. 360,000 compounds, 2% hits;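 further: potency means the concentration at half of the fitted maximal effect; 0% = DMSO wells and -100% = cell-free medium wells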
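CellTiter-Glo luminescence after 48 h compound exposure at 37 degrees C of IDH1-knockdown HT-1080 cells in 5% FBS RPMI. %Activity scaled between DMSO wells and cell-free media wells, with curves fitted and assigned curve classes.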
HT1080NT lethal: qHTS for induction of synthetic lethality in tumor cells producing 2HG: qHTS for the HT-1080-NT fibrosarcoma cell line; 360,000 compounds, 1.6% hits; AID 686970, 2013; HT-1080-NT fibrosarcoma viability, CellTiter-Glo ATP luminescence, 48 h; Potency, µM (doses to about 46.1 µM), for the others: at the highest dose activity, negative = less viability, most hits filed as cytotoxic;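 further: NT is the 2HG producing partner of a matched IDH1 knockdown line; potency means the concentration at half of the fitted maximal effect; 0% = DMSO-treated cells and -100% = media-only wells without cells; nearly all actives have a fitted effect of over 55% in size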
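HT-1080-NT; 750 cells/well; 5% FBS RPMI; 48 h compound, 37 degrees C; CellTiter-Glo luminescence; curve fitting and curve-class assignment.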
TDP1 cell noCPT: qHTS for Inhibitors of human tyrosyl-DNA phosphodiesterase 1 (TDP1): qHTS in cells in absence of CPT; DT40 Tdp1-/- hTDP1 cells, no CPT, ATP luminescence, 48 h; Potency, µM (titrated, usually from 46.2 µM), without a hit: top-dose activity change, negative = growth inhibition, actives largely listed as inhibitors; AID 686978, 2013; 420,000 compounds, 15% hits; further: potency means the concentration at half of the fitted maximal effect; nearly all actives have a fitted effect of over 55% in size
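Growth of hTDP1-complemented DT40 Tdp1-knockout cells is measured by ATP luminescence after at least 48 hr compound exposure at 37 °C, with DMSO substituting for the 20 nM CPT used in the parallel screen.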
DT40 TDP1 CPT: qHTS for Inhibitors of human tyrosyl-DNA phosphodiesterase 1 (TDP1): qHTS in cells in presence of CPT; chicken DT40 Tdp1-/-;hTDP1 cells + 20 nM CPT, ATP luminescence, 48 h; Potency, µM (top dose mostly 46.2 µM), without a hit: at the highest dose activity change, negative = growth inhibition, most hits filed as inhibitors; 420,000 compounds, 12% hits; further: potency means the concentration at half of the fitted maximal effect; nearly all actives have a fitted effect of over 55% in size
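Cell growth measured by CellTiter-Glo luminescence after a minimum 48 h, 37 C compound exposure with 20 nM CPT in Tdp1-knockout DT40 cells stably expressing hTDP1, seeded 400/well; qHTS titration format.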
Numbers without * were called inactive; [ ] = remark or other dose. Hits are enriched below; roughly 19% of the tested compounds scored in any of these assays. Unless noted, the call rests on the fitted dose curve; in most records, active means well fitted curve in the direction sought with a large enough effect; inconclusive means small, poorly fitted or top-dose-only effect, or another doubt; inactive means no such curve, though single readings can be large; an effect the other way counts as inactive or inconclusive. Unless noted, on the % scale 0 is the no-effect control and ±100 the full control effect.

How did CCC(C)NCCOCCOc1ccc(Br)cc1 (centres undefined) do in these assays?
IL-1B inflam inh: inconclusive; HT1080 IDH1KD tx: -1%; HT1080NT lethal: -17%; TDP1 cell noCPT: 23µM*; DT40 TDP1 CPT: inconclusive

How did COc1ccc(C2C(C(=O)N3CCN(C)CC3)c3ccccc3C(=O)N2C2CCCCC2)cc1 (centres undefined) do in these assays?
IL-1B inflam inh: 4; HT1080 IDH1KD tx: 4%; HT1080NT lethal: -2%; TDP1 cell noCPT: -9%; DT40 TDP1 CPT: -17%

How did Cc1sc2ncnc(N3CCC(C(=O)Nc4ccc(C#N)cc4)CC3)c2c1C do in these assays?
IL-1B inflam inh: -2; HT1080 IDH1KD tx: -1%; HT1080NT lethal: 0%; TDP1 cell noCPT: inconclusive; DT40 TDP1 CPT: inconclusive

Results for Cc1ccc2nc(-c3ccc(NC(=O)COc4ccccc4C(C)(C)C)cc3)sc2c1 ?
TDP1 cell noCPT: inconclusive; DT40 TDP1 CPT: -30%

Results for C=C(NNC(C)=O)c1ccc(O)cc1 ?
TDP1 cell noCPT: 7%; DT40 TDP1 CPT: -5%

How did O=C1CSC(c2cccnc2)N1Cc1ccc(Cl)c(Cl)c1 (centres undefined) do in these assays?
IL-1B inflam inh: 16; HT1080 IDH1KD tx: -12%; HT1080NT lethal: -19%; TDP1 cell noCPT: 1%; DT40 TDP1 CPT: 0%

Results for COC(=O)c1c(NC(C)=O)sc2c1CCCC2 ?
IL-1B inflam inh: 17; HT1080 IDH1KD tx: -12%; HT1080NT lethal: -7%; TDP1 cell noCPT: inconclusive; DT40 TDP1 CPT: -1%

What do the screens show for `COc1ccc(Cl)cc1NCCC(O)c1ccc(F)cc1` (centres undefined)?
IL-1B inflam inh: -1; HT1080 IDH1KD tx: 0%; HT1080NT lethal: 2%; TDP1 cell noCPT: 9.2µM*; DT40 TDP1 CPT: 18µM*

Results for Cn1c(C(=O)N2CCCC(C(=O)NCCc3ccccc3)C2)cc2sccc21 (centres undefined) ?
IL-1B inflam inh: 15; HT1080 IDH1KD tx: inconclusive; HT1080NT lethal: inconclusive; TDP1 cell noCPT: 5.8µM*; DT40 TDP1 CPT: 5.8µM*

What do the screens show for `O=C(Cc1c(F)c(F)c(F)c(F)c1F)Nc1nc(-c2ccccc2)cs1`?
IL-1B inflam inh: -79*; HT1080 IDH1KD tx: 16µM*; HT1080NT lethal: inconclusive; TDP1 cell noCPT: 16µM*; DT40 TDP1 CPT: inconclusive

Results for Oc1ccc(/C=N/N2CCCCC2)cc1O ?
IL-1B inflam inh: 16; HT1080 IDH1KD tx: -22%; HT1080NT lethal: -4%; TDP1 cell noCPT: inconclusive; DT40 TDP1 CPT: inconclusive

What do the screens show for `Cc1ccc(Cl)cc1N1CCN(C(=O)c2ccc(CS(=O)c3ccccc3)o2)CC1` (centres undefined)?
TDP1 cell noCPT: 5.2µM*; DT40 TDP1 CPT: 2.6µM*

Results for CCCc1cc(OC)c2c(c1)OCO2 ?
TDP1 cell noCPT: -10%; DT40 TDP1 CPT: 2%

What do the screens show for `CC(=O)c1sc(NC(=O)C2CCCN2S(=O)(=O)c2ccccc2F)nc1C` (centres undefined)?
IL-1B inflam inh: 21; HT1080 IDH1KD tx: -2%; HT1080NT lethal: 8%; TDP1 cell noCPT: 0%; DT40 TDP1 CPT: -21%

Results for CCCS(=O)(=O)NC(=O)C1(C)CCN(C(=O)c2cc(C)oc2C)C1 (centres undefined) ?
IL-1B inflam inh: 24; HT1080 IDH1KD tx: 10%; HT1080NT lethal: 6%; TDP1 cell noCPT: 1%; DT40 TDP1 CPT: 2%

Results for Cc1cn(C)c(CC(=O)N2CCN(c3ccccc3F)CC2)c1C(=O)O ?
TDP1 cell noCPT: -9%; DT40 TDP1 CPT: -20%

What do the screens show for `Cc1nc(SCC(=O)Nc2ccc3c(c2)OCO3)c(C#N)c2c1CCCC2`?
IL-1B inflam inh: -22; HT1080 IDH1KD tx: -6%; HT1080NT lethal: -1%; TDP1 cell noCPT: 18µM*; DT40 TDP1 CPT: 21µM*

Results for CCCCc1c(-c2ccccc2Br)ncn1CCc1ccccc1OC ?
IL-1B inflam inh: -79*; HT1080 IDH1KD tx: inconclusive; HT1080NT lethal: inconclusive; TDP1 cell noCPT: 21µM*; DT40 TDP1 CPT: 15µM*

How did CCN(C[C@H]1N[C@@](CC)(C(=O)OC)[C@H]2C(=O)N(Cc3ccccc3)C(=O)[C@@H]12)C(=O)c1ccc(C)cc1 do in these assays?
IL-1B inflam inh: 0; HT1080 IDH1KD tx: -3%; HT1080NT lethal: 7%; TDP1 cell noCPT: 15µM*; DT40 TDP1 CPT: inconclusive

How did CCOC(=O)C1=C(N)Oc2cc(O)ccc2C1c1cccnc1 (centres undefined) do in these assays?
IL-1B inflam inh: 17; HT1080 IDH1KD tx: 0%; HT1080NT lethal: -1%; TDP1 cell noCPT: inconclusive; DT40 TDP1 CPT: 23µM*

Results for Nc1ccc(C(=O)N/N=C\C=C\c2ccc([N+](=O)[O-])cc2)cc1 ?
IL-1B inflam inh: 25; HT1080 IDH1KD tx: -4%; HT1080NT lethal: -26%; TDP1 cell noCPT: -4%; DT40 TDP1 CPT: -3%

Results for COc1ccc(NC(=O)CCS(=O)(=O)c2nc(-c3ccc4c(c3)OCO4)cc(C(F)(F)F)n2)cc1 ?
TDP1 cell noCPT: 7.3µM*; DT40 TDP1 CPT: 6.5µM*

How did CC(C)(C)NC(=O)Cn1cc(S(=O)(=O)Cc2ccc(F)cc2)c2ccccc21 do in these assays?
TDP1 cell noCPT: -26%; DT40 TDP1 CPT: -21%

Results for O=S(=O)(NCc1ccccc1)c1ccc(S(=O)(=O)N(Cc2ccccn2)C2CCCC2)cc1 ?
IL-1B inflam inh: inconclusive; HT1080 IDH1KD tx: -3%[9.24 µM]; HT1080NT lethal: inconclusive; TDP1 cell noCPT: 18µM*; DT40 TDP1 CPT: inconclusive

What do the screens show for `CCn1c(C)[n+](Cc2ccccc2)c2ccc(Cl)cc21`?
IL-1B inflam inh: 22; HT1080 IDH1KD tx: -2%; HT1080NT lethal: -19%; TDP1 cell noCPT: 12µM*; DT40 TDP1 CPT: 10µM*

Results for COc1cc(-c2nc3c(c(C)nn3-c3ccccc3)c3cc(OC)c(OC)cc23)ccc1O ?
IL-1B inflam inh: inconclusive; HT1080 IDH1KD tx: -3%; HT1080NT lethal: -4%; TDP1 cell noCPT: 21µM*; DT40 TDP1 CPT: inconclusive

What do the screens show for `O=S1(=O)CC2N=C(N(Cc3c(F)cccc3Cl)c3ccccc3F)SC2C1` (centres undefined)?
IL-1B inflam inh: 0; HT1080 IDH1KD tx: -10%; HT1080NT lethal: -12%; TDP1 cell noCPT: inconclusive; DT40 TDP1 CPT: -22%

Results for Clc1ccccc1-c1nn2c(Cn3cnc4ccccc43)nnc2s1 ?
IL-1B inflam inh: 13; HT1080 IDH1KD tx: 1%; HT1080NT lethal: 4%; TDP1 cell noCPT: inconclusive; DT40 TDP1 CPT: inconclusive

How did COc1ccc(NC(=O)Cn2c(=O)n(CCC(=O)NCc3ccccc3OC)c(=O)c3ccccc32)cc1Cl do in these assays?
TDP1 cell noCPT: inconclusive; DT40 TDP1 CPT: -30%

What do the screens show for `COc1ccc(NC(=O)COC(=O)c2cc(OC)c(OC)cc2NC(=O)c2ccco2)cc1OC`?
IL-1B inflam inh: -8; HT1080 IDH1KD tx: inconclusive; HT1080NT lethal: inconclusive; TDP1 cell noCPT: 21µM*; DT40 TDP1 CPT: inconclusive
